High-throughput results: PubChem, National Center for Advancing Translational Sciences (NCATS)
Compounds with a hit are over-represented: about 21% of the library has one in this group of screens.
HCV inhibitor: blocks hepatitis C virus. 3.4% of 340,000 active. Huh7.5.1 HCVcc-Cre infection, luciferase reporter, 44 h. Potency, µM (highest dose often 41.8 µM), most hits filed as inhibitors
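A cell-based infection assay in which seeded cells (1,000 per well) receive test compound after 4 h, are inoculated with HCVcc-Cre at approximately 0.5 moi, and are incubated 44 h before luminescence detection.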
Pf growth 96h: P. falciparum growth inhibition at 96 hours. P. falciparum luciferase reporter growth, 96 h. Potency, µM (titrated, usually from 28.7 µM), most hits filed as inhibitors. 6.9% of 320,000 active. AID 504834
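Parasite growth measured via integrated firefly luciferase reporter in P. falciparum. Infected erythrocytes at 2% hematocrit, 0.05% parasitemia final were treated 96 hours at 37 C under 5% CO2, and luminescence was read.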
Pf growth 48h: inhibits P. falciparum growth in the first generation, 48 h. P. falciparum luciferase growth in erythrocytes, 48 h. Potency, µM (series often up to 28.7 µM), actives largely listed as inhibitors. 5.9% of 310,000 active. AID 504832
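Read-out is firefly luciferase luminescence from an integrated reporter in P. falciparum, so falling signal marks reduced parasite growth. Infected erythrocytes were at 2% hematocrit and 0.1% parasitemia (final) in Albumax-supplemented RPMI 1640.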
Shiga inhibitor: inhibitors of Shiga toxin in Vero cells; inhibition, % at 38.7 µM; AID 2315; 9.2% of 290,000 active; Vero cells, Shiga toxin protein synthesis inhibition reporter; in the data active = inhibition mostly above about 28%, no sharp cut-off; inactive = mostly below about 43%
HCMV antiviral: inhibitors of human cytomegalovirus | HFF cells, HCMV-luciferase reporter, 72 h; hits give low values | AID 1259415 | activity change, negative = inhibition, % at 57.5 µM | 4.5% of 410,000 active; in the data active = activity change below about -60%; inconclusive = no clear call, values can overlap the other calls; inactive = above about -39%
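Human foreskin fibroblasts infected with luciferase-reporter HCMV at MOI 1 PFU/cell, compounds at two doses. Luciferase measured 72 h post infection; normalized to buffer-only basal and Salinomycin (10uM) controls.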
CHX counter: counter-screen hit for Shiga toxin inhibitors, cycloheximide; 12% of 300,000 active; max response, %; cell reporter, cycloheximide protein synthesis inhibition counterscreen; in the data active = max response mostly above about 13%, no sharp cut-off; inactive = mostly below about 14%; note: read at 38.3 µM for the half of the compounds with a filed dose
Hits are given with their value; i = inactive; ? = inconclusive; nt = no result shown; [ ] = another dose, or the depositor's remark. Unless noted, calls come from the whole dose curve; as a rule, active = well fitted inhibition curve with a large enough effect; inconclusive = small, poorly fitted or top-dose-only effect, or another doubt; inactive = no such curve, though single readings can be large or run the other way.

SMILES	HCV inhibitor	Pf growth 96h	Pf growth 48h	Shiga inhibitor	HCMV antiviral	CHX counter
CC(C)(C)OC(=O)N1CCC[C@H]1c1nnc(SCc2ccc(Cl)cc2)o1	i	i	i	i	i	i
COc1cc2c3nnc(-c4ccc(F)cc4)c-3cn(Cc3ccccc3F)c2cc1OC	?	0.74µM	0.37µM	i	-89	i
CCCC(=O)c1cc2c(cc1NC(=O)c1ccccc1F)OCCO2	?	12µM	?	i	i	i
CCNS(=O)(=O)c1ccc(CCC(=O)Nc2ccc3c(c2)OCO3)cc1	i	i	i	i	i	i
CCCn1c(N2CCN(CC(=O)c3c(C)n(C)c4ccccc34)CC2)nc2c1c(=O)[nH]c(=O)n2C	i	i	0.083µM	i	i	i
O=C(Nc1ccccc1)c1cc2c(=O)c3ccccc3oc2nc1C(F)(F)F	i	i	?	i	i	i
CCCCN(CC)C(=O)c1cc2c(=O)n3ccccc3nc2n1C	nt	nt	nt	nt	i	nt
Cc1cccc(NC(=O)c2ccc(OC3CSC3)cc2)c1	i	?	i	62	i	43
COC(=O)c1ccc(CSc2nc(N)cc(N)n2)cc1	i	i	i	53	i	36
COc1ccccc1Nc1nn2c(=O)c3ccc(C(=O)NCCc4ccccc4)cc3nc2s1	nt	nt	nt	nt	-99.2	nt
CC(=O)Nc1cccc(C(=O)OCc2csc(CC(=O)Nc3ccccc3C)n2)c1	i	?	9.3µM	nt	i	nt
O=c1c2ccccc2c(C=Nc2ccc(S(=O)(=O)Nc3ncccn3)cc2)c(O)n1-c1cccc(Cl)c1	nt	?	?	i	i	i
O=C(Cc1ccc(Cl)cc1)N1CCC2(CC1)NCCc1[nH]cnc12	i	i	i	i	i	i
O=C(c1ccncc1)c1ccc(Br)cc1	i	i	i	i	i	i
O=c1cc(CO)oc(C(Nc2ccccn2)c2ccccc2F)c1O (stereo unspecified)	i	nt	nt	nt	i	nt
O=C(Nc1nc2ccccc2s1)c1ccc(OCC2CCCO2)cc1 (stereo unspecified)	7.9µM	i	i	82	-88	18
COc1ccccc1C(=O)NC(=O)COC(=O)c1ncc(Cl)c(Cl)c1Cl	i	i	i	nt	i	nt
COc1cc(C)c(S(=O)(=O)n2ccc(C)n2)cc1C	i	15µM	nt	i	i	i
COc1ccc([C@@H]2C[C@H](c3ccccc3)Oc3cc(OC)c(OC)c(OC)c32)cc1	i	?	9.3µM	i	i	i
CCn1c(=O)c(-c2ccccc2)c(O)c2ccccc21	i	i	i	i	i	i
CCOc1ncccc1C(=O)N1CCN(c2ccc(C(F)(F)F)cn2)CC1	i	i	i	i	i	i
CCOc1ccccc1CNC(=O)c1cc(-c2ccc(Cl)s2)nc2ccccc12	nt	nt	nt	nt	i	nt
C[C@@H]1CN(S(=O)(=O)C(C)(C)C)[C@@H](CCO)/C1=C\CCO	nt	nt	nt	nt	i	nt
Clc1cccc(Nc2ncnc3c2cnn3-c2ccccc2)c1	11µM	?	i	45	i	40
CCc1c(C)nc2ncnn2c1Nc1ccc(C)cc1	i	?	i	i	i	i
SMILES	HCV inhibitor	Pf growth 96h	Pf growth 48h	Shiga inhibitor	HCMV antiviral	CHX counter
c1ccc(CNc2nc(-c3cccs3)nc3ccccc23)nc1	?	i	i	i	i	i
Cc1ccc(-c2c(C(=O)N/N=C/c3cccs3)nnn2-c2nonc2N)cc1	i	1.2µM	?	i	nt	i
O=C(COc1ccccc1F)Nc1ccc(OCc2cc(=O)n3ccccc3n2)cc1	nt	nt	nt	nt	-61	nt
Cc1cc(NC(=O)/C=C/c2ccccc2)no1	i	i	nt	63.2	i	41.0
CCCOc1ccc2nc(NC(=O)OC)sc2c1	nt	i	i	nt	i	nt
Cc1cc(/C=C2\C(=N)N3N=C(CC(=O)N4CCOCC4)SC3=NC2=O)c(C)n1-c1ccccc1	i	?	?	i	i	i
CC(=O)Nc1cc2c(cc1NC(=O)Cn1nc(-c3ccc4c(c3)OCCO4)ccc1=O)OCCO2	?	9.3µM	nt	i	i	i
Cc1ccc(-c2csc(C(C#N)=C3CCCC3)n2)cc1	i	nt	i	74	i	25
C=CCNCC(O)COc1ccc(C(C)=O)cc1OC (stereo unspecified)	i	?	?	i	i	i
CC12CCC3C(CC=C4CC(O)CCC43C)C1C/C(=C\c1ccccc1F)C2=O (stereo unspecified)	i	5.9µM	?	i	i	i
CSc1nc2cc(C)nn2c(-c2ccccc2Cl)c1C#N	i	i	i	i	i	i
COc1ccc(C)cc1NC(=O)CN1CCN(S(=O)(=O)c2ccc(C(C)C)cc2)CC1	i	i	13µM	i	?	i
Cc1nn2c(-c3ccncc3)nnc2c2ccccc12	i	?	i	i	?	i
COc1ccc(Cc2nnc(NC(=O)C3CC(=O)N(c4ccccc4)C3)s2)cc1OC (stereo unspecified)	i	2.94µM	i	i	i	i
Cc1cccc(C)c1OCCn1c(C2CC(=O)N(Cc3ccc(F)cc3)C2)nc2ccccc21 (stereo unspecified)	nt	nt	nt	nt	i	nt
CCCCNc1c(-c2ccc(SC3CCCCC3)c(OC)c2)nc2ccc(Cl)cn12	i	2.08µM	8.28µM	nt	i	nt
CO[C@H]1/C=C/O[C@@]2(C)Oc3c(C)c(O)c4c(O)c(c(/C=N\N5CCN(C6CCCC6)CC5)c(O)c4c3C2=O)NC(=O)/C(C)=C\C=C\[C@H](C)[C@H](O)[C@@H](C)[C@@H](O)[C@@H](C)[C@H](OC(C)=O)[C@@H]1C	nt	i	i	nt	nt	nt
COc1ccc(NC(=O)c2cccnn2)cc1	i	?	i	29	i	24
CC(O)(C(=O)c1ccccc1)c1ccccc1 (stereo unspecified)	nt	nt	nt	nt	i	nt
CCOc1ccc(CNC(=O)NS(=O)(=O)c2ccc(OC)cc2)cc1	i	2.94µM	i	i	i	i
COc1cc(-c2nn3c(-c4ccccc4)nnc3s2)cc(OC)c1OC	i	i[5.75 µM]	i	i	i	i
COc1ccc(NC(=O)CSc2cn(CCNC(=O)c3c(F)cccc3F)c3ccccc23)cc1	nt	nt	nt	nt	i	nt
Cc1cc(OCC(=O)Nc2ccccc2C(N)=O)c2c(C)cc(=O)oc2c1	?	i	i	i	i	i
COc1ccc(C(=O)O/N=C(\C)c2cnccn2)cc1	i	i[5.75 µM]	i	i	i	i
Cc1cc(C)c(S(=O)(=O)NCCc2sc3nc(-c4ccc(F)cc4)nn3c2C)c(C)c1	nt	nt	nt	nt	-60.2	nt
SMILES	HCV inhibitor	Pf growth 96h	Pf growth 48h	Shiga inhibitor	HCMV antiviral	CHX counter
CC(C)C(=O)Nc1ccc(NC(=S)NC(=O)c2ccccc2F)cc1	?	?	i	i	i	15
O=C(Cc1ccccc1)N(Cc1cccnc1)c1nc2ccc(F)cc2s1	nt	nt	nt	nt	i	nt
Cc1cc(C)c2nc(-c3cccc(Cl)c3)c(C)c(C(=O)N3CCOCC3)c2c1	?	?	12µM	i	i	i
O=C(NC1CCCCC1)N(Cc1cc2cc3c(cc2[nH]c1=O)OCCO3)C1CCCCC1	11µM	5.9µM	nt	i	-80	i
O=C(NCC(O)c1ccc([N+](=O)[O-])cc1)c1cccc(S(=O)(=O)N2CCCC2)c1 (stereo unspecified)	i	i	i	i	i	i
Cc1cc(NC(=O)c2cncc(Br)c2)ccc1NC(=O)c1cc2ccccc2o1	?	i	i	i	i	i
CCOC(=O)C1CCN(CC(O)COC(CC)c2ccccc2)CC1 (stereo unspecified)	i	i	i	i	i	i
CCNc1oc(-c2cccc3ccccc23)nc1C#N	?	i	i	58.3	i	i
O=C(COC(=O)CCSc1ccc(F)cc1)NCc1ccc(F)cc1	i	nt	nt	nt	?	nt
